# Test results: ChEMBL document CHEMBL1157539, “Thousands of chemical starting points for antimalarial lead identification” (Nature, 2010)
# Experiments:
# Type in all cases: functional
# Plasmodium falciparum [1] = assay: GSK_TCMDC: Inhibition of Plasmodium falciparum 3D7 in whole red blood cells, using parasite LDH activity as an index of growth. Test compounds present at 2uM
# Plasmodium falciparum [2] = assay: GSK_TCMDC: Inhibition of Plasmodium falciparum Dd2 in whole red blood cells, using parasite LDH activity as an index of growth. Test compounds present at 2uM
# HepG2 = assay: GSK_TCMDC: Percent inhibition of human HepG2 cell line. Test compounds present at 10uM.
SMILES,Inhibition (Plasmodium falciparum [1]),Inhibition (Plasmodium falciparum [2]),Inhibition (HepG2)
COc1ccccc1C1CC(c2ccc(Br)cc2)=NN1C(=O)c1ccccc1 (centres undefined),85%,59%,12%
Cc1ccc(C(=O)Nc2ccc(Nc3ccnc4cc(-c5ccccn5)ccc34)cc2O)cc1.Cl,100%,100%,100%
Cl.O=C1Nc2ccc3ncccc3c2/C1=C/Nc1ccc(N2CCN(CCO)CC2)cc1,86%,55%,34%
CCCCCCN1CCC(NCc2cccc([N+](=O)[O-])c2)CC1.O=C(O)C(F)(F)F,100%,16%,0%
Cc1ccc(S(=O)(=O)Nc2ccc(Nc3nccc(Nc4cccc5[nH]ncc45)n3)cc2)cc1,90%,5%,57%
N#Cc1ccc(N2CCN(Cc3cccc(-c4cccc(-c5nc6cc(C(F)(F)F)ccc6[nH]5)c4)c3)CC2)nc1.O=C(O)C(F)(F)F,99%,50%,15%
COc1cc(NCCCNC(=O)c2ccc(Cl)c(Cl)c2)nc2ccccc12,99%,100%,48%
CC(C)(C)[C@@H](Nc1ccc(C#N)c2ccccc12)C(=O)NC1(Cc2ccc(O)cc2)CCCC1,90%,74%,14%
COc1ccc(-c2csc3ncnc(Cl)c23)cc1OC,93%,84%,0%
CN1CCN(c2ccc(CNc3ccc4ncc(-c5cccc(OC(F)(F)F)c5)n4n3)cc2)CC1,89%,78%,25%
O=C(Nc1cccc(F)c1)NC1CCN(c2ccnc3cc(Cl)ccc23)C1.O=C(O)C(F)(F)F (centres undefined),100%,64%,13%
Cl.NC(=O)c1cnc2cc(-c3ccoc3)ccc2c1Nc1ccc(NC(=O)Nc2ccccc2Cl)cc1,100%,76%,39%
CCc1ccc(CN2CCC(C(=O)Nc3ccc(-c4nc5ccccc5[nH]4)cc3)CC2)o1,99%,94%,29%
CCNc1cc(C(=O)N[C@@H](Cc2ccccc2)[C@H](O)CNCc2cccc(OC)c2C)cc(N2CCCCS2(=O)=O)c1.O=CO,97%,98%,8%
COc1ccc(CNC2CCN(C)CC2)cc1-c1ccc(S(=O)(=O)NC2CCC2)c(C)c1.O=C(O)C(F)(F)F,100%,96%,24%
Cc1cc(C)c(O)c(-c2cc(C(=O)Nc3ccc(S(=O)(=O)N4CC(C)OC(C)C4)cc3)[nH]n2)c1 (centres undefined),95%,16%,31%
Cn1cnc(CCNC(=O)c2cccc(-c3csc(-c4nc5ccccc5[nH]4)c3)c2)c1,100%,26%,33%
CCOCCCn1c(=N)c(C(=O)NCc2ccc(OC)cc2)cc2c(=O)n3cccc(C)c3nc21,99%,46%,24%
CCOc1ccc(NC(=O)c2ccc(CN3CCCN(Cc4cccc(O)c4)CC3)cc2)cc1.O=C(O)C(F)(F)F,85%,9%,44%
COc1ccccc1CNC(=O)CCn1c(=O)[nH]c2ccsc2c1=O,85%,75%,0%
C=C[C@H]1CN(CCCCCCC)CC[C@H]1CCNc1ccnc2ccc(OC)cc12,95%,81%,99%
CCCCCc1ccc(NC(=O)Nc2ccc(Cn3ncc(N4CCCNCC4)c(Cl)c3=O)cc2)cc1.O=C(O)C(F)(F)F,87%,23%,15%
Cn1cncc1C(=O)NC1CCN(c2ccnc(Nc3ccc(F)cc3)n2)C1 (centres undefined),97%,83%,2%
Cc1nn(-c2cccc(C(F)(F)F)c2)c2sc(C(=O)NC3CCN(C(C)C)CC3)cc12,94%,20%,98%
COc1ccc2ccc(F)c(CC(=O)N3CCOC(CNCc4cccc(-c5ccc(F)cc5)n4)C3)c2n1 (centres undefined),92%,1%,5%
Fc1ccc2[nH]c(-c3ccc(-c4ccc(CN5CCN(c6cnccn6)CC5)cc4)s3)nc2c1.O=C(O)C(F)(F)F,99%,98%,45%
CCn1c(-c2nonc2N)nc2c(-c3cccc(NC(=O)Nc4ccccc4OC)c3)ncc(OCCCN)c21.O=C(O)C(F)(F)F,92%,58%,84%
O=C(NCCc1ccccc1)N(Cc1cccc(-c2ccc(CNCCc3ccccc3)cc2)c1)C1CCN(Cc2ccccc2)CC1.O=C(O)C(F)(F)F,90%,91%,94%
